In the supplement of paper PMC11732987, “Enantioselective OTUD7B fragment discovery through chemoproteomics screening and high-throughput optimisation” (Communications Chemistry, 2025):

What was measured:
Assay in all cases: log2 ratio of Biotin-Ahx-Ub-VS probe labelling (fragment/DMSO); higher = less target engagement (more negative = stronger competition), active = hit call of the paper (q ≤ 0.05, log2 ratio ≤ -1)
Conditions in all cases: compound concentration: 200 uM; treatment time: 3 h
USP34 = USP34 (UniProt Q70CQ2)
Sequence of USP34 (Q70CQ2 whole entry, the tested form may be a part): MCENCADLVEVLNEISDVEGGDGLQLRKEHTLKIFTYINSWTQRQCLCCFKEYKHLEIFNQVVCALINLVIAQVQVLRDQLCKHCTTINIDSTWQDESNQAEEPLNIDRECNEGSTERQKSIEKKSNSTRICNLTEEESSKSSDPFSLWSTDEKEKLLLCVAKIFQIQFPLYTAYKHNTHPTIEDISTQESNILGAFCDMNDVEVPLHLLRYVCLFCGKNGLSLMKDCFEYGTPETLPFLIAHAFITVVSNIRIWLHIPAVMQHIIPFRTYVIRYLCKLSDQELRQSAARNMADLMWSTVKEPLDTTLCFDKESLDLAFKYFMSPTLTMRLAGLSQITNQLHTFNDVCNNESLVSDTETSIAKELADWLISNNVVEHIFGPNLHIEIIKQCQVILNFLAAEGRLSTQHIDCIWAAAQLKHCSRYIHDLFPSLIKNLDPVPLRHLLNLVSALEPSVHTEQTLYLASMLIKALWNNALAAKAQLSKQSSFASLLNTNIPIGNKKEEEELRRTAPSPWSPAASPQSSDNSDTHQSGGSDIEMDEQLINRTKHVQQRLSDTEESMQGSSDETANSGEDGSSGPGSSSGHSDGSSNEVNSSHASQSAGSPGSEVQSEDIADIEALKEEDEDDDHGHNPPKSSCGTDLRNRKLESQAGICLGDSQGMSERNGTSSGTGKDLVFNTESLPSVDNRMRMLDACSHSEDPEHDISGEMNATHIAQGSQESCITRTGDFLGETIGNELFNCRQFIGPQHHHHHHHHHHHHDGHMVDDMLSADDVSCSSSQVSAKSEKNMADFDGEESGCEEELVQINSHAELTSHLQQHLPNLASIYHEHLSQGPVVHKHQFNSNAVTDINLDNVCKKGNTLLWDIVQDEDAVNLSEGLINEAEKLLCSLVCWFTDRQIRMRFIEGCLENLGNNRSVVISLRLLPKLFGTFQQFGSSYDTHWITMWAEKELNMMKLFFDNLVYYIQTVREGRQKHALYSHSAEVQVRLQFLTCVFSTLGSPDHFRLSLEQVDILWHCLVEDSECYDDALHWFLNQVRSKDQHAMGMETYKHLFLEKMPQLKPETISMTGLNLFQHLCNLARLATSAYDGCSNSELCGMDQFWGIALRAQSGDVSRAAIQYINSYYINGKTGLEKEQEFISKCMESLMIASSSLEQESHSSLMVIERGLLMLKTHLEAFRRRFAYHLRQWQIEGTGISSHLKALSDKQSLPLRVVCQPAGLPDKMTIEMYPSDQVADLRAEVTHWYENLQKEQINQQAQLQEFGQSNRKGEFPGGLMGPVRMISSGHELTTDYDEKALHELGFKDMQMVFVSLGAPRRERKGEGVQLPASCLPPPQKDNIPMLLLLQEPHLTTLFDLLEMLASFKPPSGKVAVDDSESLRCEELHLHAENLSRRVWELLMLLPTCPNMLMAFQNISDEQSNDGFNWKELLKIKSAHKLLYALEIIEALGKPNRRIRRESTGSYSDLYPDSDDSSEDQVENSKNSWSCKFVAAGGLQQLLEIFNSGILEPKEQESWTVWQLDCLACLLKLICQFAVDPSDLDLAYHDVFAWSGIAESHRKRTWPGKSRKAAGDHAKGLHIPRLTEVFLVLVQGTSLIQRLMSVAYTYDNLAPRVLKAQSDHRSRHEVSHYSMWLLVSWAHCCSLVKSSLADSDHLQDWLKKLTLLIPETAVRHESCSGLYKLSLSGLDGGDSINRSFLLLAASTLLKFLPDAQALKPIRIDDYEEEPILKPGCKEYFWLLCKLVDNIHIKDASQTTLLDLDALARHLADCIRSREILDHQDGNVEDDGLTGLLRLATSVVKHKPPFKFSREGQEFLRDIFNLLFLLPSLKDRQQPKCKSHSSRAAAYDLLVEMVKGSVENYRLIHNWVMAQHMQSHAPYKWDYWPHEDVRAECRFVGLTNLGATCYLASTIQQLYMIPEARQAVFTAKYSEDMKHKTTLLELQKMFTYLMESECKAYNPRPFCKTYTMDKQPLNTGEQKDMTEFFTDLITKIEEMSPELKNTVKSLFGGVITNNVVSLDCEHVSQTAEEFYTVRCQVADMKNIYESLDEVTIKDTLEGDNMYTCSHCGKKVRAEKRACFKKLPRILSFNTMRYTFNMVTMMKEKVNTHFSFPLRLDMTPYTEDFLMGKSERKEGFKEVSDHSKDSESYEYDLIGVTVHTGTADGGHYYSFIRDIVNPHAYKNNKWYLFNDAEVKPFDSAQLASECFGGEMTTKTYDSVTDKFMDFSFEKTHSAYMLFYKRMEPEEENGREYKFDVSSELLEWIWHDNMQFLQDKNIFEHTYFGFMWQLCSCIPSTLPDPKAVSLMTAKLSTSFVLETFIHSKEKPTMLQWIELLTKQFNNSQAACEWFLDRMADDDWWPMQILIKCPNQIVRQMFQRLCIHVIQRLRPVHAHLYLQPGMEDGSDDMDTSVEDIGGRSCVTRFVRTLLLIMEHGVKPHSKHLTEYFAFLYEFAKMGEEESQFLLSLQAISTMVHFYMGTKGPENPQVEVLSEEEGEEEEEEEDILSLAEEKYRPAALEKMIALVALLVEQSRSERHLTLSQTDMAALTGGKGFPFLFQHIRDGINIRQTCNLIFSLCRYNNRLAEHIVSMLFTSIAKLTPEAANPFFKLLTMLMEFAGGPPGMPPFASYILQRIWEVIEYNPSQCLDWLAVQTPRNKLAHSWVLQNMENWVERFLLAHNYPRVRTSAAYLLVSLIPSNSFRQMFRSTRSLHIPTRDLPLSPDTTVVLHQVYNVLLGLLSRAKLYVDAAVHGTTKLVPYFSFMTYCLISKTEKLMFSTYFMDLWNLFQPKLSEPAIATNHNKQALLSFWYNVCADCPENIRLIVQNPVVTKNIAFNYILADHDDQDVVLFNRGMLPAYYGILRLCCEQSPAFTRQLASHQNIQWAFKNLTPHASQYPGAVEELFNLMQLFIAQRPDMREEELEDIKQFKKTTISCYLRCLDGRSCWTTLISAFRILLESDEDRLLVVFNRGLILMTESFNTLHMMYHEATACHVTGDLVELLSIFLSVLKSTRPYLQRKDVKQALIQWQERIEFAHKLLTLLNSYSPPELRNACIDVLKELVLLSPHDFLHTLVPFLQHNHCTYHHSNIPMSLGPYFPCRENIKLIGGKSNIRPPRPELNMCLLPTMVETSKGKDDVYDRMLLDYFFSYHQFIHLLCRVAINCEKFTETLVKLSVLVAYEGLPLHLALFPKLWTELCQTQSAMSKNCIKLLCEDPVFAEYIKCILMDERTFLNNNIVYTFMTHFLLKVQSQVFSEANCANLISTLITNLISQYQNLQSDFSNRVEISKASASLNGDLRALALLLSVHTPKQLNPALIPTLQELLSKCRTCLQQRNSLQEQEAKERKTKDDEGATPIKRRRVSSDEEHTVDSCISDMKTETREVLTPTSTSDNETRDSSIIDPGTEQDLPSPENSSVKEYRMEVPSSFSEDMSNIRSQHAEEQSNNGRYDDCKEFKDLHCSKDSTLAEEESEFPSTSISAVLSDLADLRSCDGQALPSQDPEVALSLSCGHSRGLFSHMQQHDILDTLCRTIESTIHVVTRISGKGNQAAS
In short: (§1)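 Labelled DUBs from HEK293T lysate were NeutrAvidin-enriched, digested with LysC and trypsin, and run by diaPASEF LC-MS/MS. Before that, each 495 µg sample in Tris/CHAPS/IGEPAL buffer with protease inhibitors was treated in triplicate with fragment at 200 µM or vehicle for 3 h, then with Biotin-Ahx-Ub-VS at 0.5 µM final for 1 h. Values are average log2 ratios of fragment over vehicle by unpaired t-test, based on global-median-normalised Spectronaut label-free quantities from proteins with ≥2 unique peptides.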

USP36 = biological target: T1, USP36 (UniProt Q9P275)
T1 sequence (whole entry): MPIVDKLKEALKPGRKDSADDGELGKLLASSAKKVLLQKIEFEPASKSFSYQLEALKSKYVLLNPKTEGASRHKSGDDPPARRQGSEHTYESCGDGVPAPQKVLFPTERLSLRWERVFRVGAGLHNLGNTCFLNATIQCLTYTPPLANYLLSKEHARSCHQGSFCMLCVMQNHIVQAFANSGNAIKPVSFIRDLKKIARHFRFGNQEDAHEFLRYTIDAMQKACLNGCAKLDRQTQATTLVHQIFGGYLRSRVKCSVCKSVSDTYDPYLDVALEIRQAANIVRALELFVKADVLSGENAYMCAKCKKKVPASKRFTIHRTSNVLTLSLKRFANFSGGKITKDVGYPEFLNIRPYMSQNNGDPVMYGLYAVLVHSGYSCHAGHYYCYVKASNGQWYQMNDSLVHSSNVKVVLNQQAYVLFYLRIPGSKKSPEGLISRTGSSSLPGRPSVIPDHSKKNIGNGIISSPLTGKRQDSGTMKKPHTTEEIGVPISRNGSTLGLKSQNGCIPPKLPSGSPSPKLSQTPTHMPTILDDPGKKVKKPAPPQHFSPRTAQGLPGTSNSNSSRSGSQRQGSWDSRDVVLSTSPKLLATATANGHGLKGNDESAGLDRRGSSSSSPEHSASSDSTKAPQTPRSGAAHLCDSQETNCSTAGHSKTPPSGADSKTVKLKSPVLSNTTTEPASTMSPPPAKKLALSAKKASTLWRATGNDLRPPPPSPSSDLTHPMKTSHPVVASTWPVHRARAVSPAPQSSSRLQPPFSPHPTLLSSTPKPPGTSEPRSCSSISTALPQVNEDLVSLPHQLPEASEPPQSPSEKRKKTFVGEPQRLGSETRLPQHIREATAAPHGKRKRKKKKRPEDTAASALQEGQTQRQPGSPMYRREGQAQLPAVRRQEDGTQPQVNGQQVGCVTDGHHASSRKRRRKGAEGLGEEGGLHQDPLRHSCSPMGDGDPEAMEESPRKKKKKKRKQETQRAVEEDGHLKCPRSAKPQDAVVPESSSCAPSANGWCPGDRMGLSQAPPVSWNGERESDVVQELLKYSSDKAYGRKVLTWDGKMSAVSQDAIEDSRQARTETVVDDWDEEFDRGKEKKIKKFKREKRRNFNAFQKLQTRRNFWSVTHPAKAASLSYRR
In short: as §1

USP38 = biological target: T2, USP38 (UniProt Q8NB14)
T2 sequence (whole entry): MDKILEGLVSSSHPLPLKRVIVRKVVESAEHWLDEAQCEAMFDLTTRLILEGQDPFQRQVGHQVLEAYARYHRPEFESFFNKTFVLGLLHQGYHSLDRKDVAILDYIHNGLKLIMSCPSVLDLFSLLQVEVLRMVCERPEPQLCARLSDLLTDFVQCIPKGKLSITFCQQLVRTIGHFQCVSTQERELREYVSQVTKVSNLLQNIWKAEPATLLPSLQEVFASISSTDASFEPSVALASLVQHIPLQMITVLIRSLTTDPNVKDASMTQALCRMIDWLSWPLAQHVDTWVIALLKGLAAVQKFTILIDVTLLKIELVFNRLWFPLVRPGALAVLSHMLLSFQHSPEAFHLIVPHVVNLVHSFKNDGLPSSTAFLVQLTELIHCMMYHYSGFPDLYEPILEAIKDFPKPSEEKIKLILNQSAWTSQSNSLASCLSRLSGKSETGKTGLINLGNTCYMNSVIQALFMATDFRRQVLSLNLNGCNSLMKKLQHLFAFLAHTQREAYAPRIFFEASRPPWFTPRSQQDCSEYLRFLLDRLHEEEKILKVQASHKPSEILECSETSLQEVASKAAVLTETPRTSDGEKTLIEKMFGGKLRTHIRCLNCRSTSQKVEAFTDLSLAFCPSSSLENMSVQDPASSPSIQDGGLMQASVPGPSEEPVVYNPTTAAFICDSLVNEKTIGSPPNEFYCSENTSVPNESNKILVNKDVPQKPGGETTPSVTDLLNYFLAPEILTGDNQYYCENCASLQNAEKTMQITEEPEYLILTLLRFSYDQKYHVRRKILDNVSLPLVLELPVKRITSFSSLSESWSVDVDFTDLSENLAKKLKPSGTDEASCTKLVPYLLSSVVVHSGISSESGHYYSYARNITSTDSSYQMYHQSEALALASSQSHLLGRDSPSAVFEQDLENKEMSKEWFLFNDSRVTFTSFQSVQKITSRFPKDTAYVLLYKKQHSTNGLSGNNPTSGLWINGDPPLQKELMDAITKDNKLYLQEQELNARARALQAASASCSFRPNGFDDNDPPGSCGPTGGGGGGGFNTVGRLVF
In short: as §1

USP39 = biological target: T3, USP39 (UniProt Q53GS9)
T3 sequence (whole entry): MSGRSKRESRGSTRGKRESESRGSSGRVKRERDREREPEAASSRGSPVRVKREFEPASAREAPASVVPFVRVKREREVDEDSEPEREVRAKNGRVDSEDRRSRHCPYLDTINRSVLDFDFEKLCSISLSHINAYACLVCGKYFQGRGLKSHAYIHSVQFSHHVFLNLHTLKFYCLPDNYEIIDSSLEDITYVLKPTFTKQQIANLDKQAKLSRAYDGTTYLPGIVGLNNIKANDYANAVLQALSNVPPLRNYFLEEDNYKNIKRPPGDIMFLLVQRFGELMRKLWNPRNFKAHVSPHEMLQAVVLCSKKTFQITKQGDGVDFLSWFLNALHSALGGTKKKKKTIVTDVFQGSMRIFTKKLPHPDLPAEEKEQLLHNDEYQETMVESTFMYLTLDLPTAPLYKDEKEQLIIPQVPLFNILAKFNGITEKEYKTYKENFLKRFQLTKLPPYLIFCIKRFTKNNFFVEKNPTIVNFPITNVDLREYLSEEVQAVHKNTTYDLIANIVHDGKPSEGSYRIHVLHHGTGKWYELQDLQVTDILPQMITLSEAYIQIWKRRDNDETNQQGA
In short: as §1

USP4 = biological target: T4, USP4 (UniProt Q13107)
T4 sequence (whole entry): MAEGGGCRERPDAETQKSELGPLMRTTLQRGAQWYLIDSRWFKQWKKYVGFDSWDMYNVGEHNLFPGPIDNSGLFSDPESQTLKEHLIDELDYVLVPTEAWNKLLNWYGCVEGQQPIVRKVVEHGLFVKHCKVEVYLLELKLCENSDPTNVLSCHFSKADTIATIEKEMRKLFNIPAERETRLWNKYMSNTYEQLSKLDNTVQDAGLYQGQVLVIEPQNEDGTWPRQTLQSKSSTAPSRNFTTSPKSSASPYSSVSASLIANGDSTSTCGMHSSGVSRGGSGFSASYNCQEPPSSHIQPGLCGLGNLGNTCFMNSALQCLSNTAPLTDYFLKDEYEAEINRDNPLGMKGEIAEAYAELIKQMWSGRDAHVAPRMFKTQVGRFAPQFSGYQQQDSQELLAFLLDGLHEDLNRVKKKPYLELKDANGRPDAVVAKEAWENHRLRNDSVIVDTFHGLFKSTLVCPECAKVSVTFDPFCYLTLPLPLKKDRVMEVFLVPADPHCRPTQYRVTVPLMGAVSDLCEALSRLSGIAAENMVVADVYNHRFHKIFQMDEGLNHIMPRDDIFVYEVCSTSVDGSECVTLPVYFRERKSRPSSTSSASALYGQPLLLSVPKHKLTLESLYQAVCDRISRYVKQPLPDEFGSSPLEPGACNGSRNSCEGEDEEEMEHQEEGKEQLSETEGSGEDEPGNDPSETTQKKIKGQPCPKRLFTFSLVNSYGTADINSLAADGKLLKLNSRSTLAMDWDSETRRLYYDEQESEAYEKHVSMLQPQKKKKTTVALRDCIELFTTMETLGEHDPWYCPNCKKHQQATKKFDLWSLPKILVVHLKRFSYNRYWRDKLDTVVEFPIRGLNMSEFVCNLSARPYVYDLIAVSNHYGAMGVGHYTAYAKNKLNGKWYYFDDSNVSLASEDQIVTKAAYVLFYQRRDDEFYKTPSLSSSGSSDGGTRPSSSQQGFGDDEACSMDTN
In short: as §1

Measured: log2 ratio of Biotin-Ahx-Ub-VS probe labelling

O=C(CCl)Nc1nc(-c2cccs2)cs1
inactive: USP34 -0.754 | USP36 -0.271 | USP38 -0.092 | USP39 0.197 | USP4 -0.0279
